Reference: PubChem BioAssay (NCI)
Compounds without any hit were thinned out: in the full panel of roughly 83,000, 20% have a hit.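 Assay: single dose, 48 h. Readout: percent growth (0 = no net growth; negative = cell death). Active: <10.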 Unmarked numbers belong to inactive results. The source made the active and inactive calls.

Legend:
Assay in all cases: NCI-60 one-dose screen, 48 h (100 = growth as untreated, 0 = no growth, -100 = all killed)
Conditions in all cases: 10 µM unless noted
DU-145 prostate = system: DU-145 prostate
K-562 leukemia = system: K-562 leukemia
MALME-3M melanoma = system: MALME-3M melanoma
MDA-MB-231 breast = system: MDA-MB-231 breast
RXF 393 renal = system: RXF 393 renal
SF-268 CNS = system: SF-268 CNS
SF-295 CNS = system: SF-295 CNS
SF-539 CNS = system: SF-539 CNS
UACC-257 melanoma = system: UACC-257 melanoma
M14 melanoma = system: M14 melanoma

Row | Structure (SMILES) | growth (DU-145 prostate) | growth (K-562 leukemia) | growth (MALME-3M melanoma) | growth (MDA-MB-231 breast) | growth (RXF 393 renal) | growth (SF-268 CNS) | growth (SF-295 CNS) | growth (SF-539 CNS) | growth (UACC-257 melanoma) | growth (M14 melanoma)
1 | CC([C@H]1CCC2C3CCC4C(=O)C(NC=O)=CC[C@]4(C)C3CC[C@@]21C)N(C)C (stereo not given in full) | 59.5% | 15% | -2.06% (active) | 11.2% | -53.3% (active) | -3.89% (active) | 36.6% | -45.6% (active) | -20.9% (active) | -33% (active)
2 | Cc1ccc2sc3c(NCCN)nc4ccccc4c3c(=O)c2c1 | 64.1% | 0.362% (active) | 102% | 41.7% | 89.8% | 74.5% | 105% | 70.8% | 108% | 86.7%
3 | COc1ccc(-c2ncnc3c2ncn3CC#CCCl)cc1 | 87.6% | 58.3% | 20.2% | 70.1% | 29.7% | 62.9% | 95.3% | 92.3% | 59.5% | 70.1%
4 | c1ccc2cc(C[n+]3ccn(CCCCCCn4cc[n+](Cc5ccc6ccccc6c5)c4)c3)ccc2c1 | 65.9% | 28.3% | 11.2% | 84.1% | 87.4% | 55.6% | 48.3% | 56.3% | 61.9% | 69.9%
5 | CCOc1cccc(NC2=C(Br)C(=O)C(C)=C(C)C2=O)c1 | 104% | 0.431% (active) | 91.4% | 34.3% | 113% | 94.1% | 101% | 94.9% | 68% | 87.1%
6 | CCCCCCNC(=O)Oc1ccc(/C(=C(\C)c2ccc(Cl)cc2)c2ccc(OCCN3CCCCC3)cc2)cc1 | 69.3% | 1.22% (active) | 31.6% | 53.4% | 24.1% | 56.6% | 48.2% | 42.5% | 18.6% | -33.5% (active)
7 | CCOC(=O)/C=C1\S/C(=N\Nc2ccc([N+](=O)[O-])cc2[N+](=O)[O-])N(Cc2ccccc2)C1=O | 81.4% | 54.7% | 93.1% | 84.9% | 78% | 89.7% | 95.1% | 99.6% | 90.1% | 100%
8 | CCCCN(C)N=Nc1ccc(C(N)=O)cc1 | 113% | 116% | 111% | 106% | 150% | 108% | 101% | 107% | 105% | 102%
9 | CCOC(=O)c1[nH]c(C)c(C(=O)OCc2ccccc2C#N)c1C | 87.2% | 25.6% | 66.5% | 73.9% | 58.3% | 72.9% | 75.2% | 16.2% | 114% | 58.9%
10 | CCCCCCN1C(=O)/C(=c2\sc3n(c2=O)C2C(NN=3)N(CC)C(=O)N2CC)c2ccccc21 (stereo not given) | 24.4% | 6.81% (active) | 6.95% (active) | 14.8% | 25.8% | 27.5% | -23% (active) | -54.9% (active) | 39.3% | 20.3%
11 | COc1ccc(CN2c3ccccc3Sc3ccccc32)c(F)c1 | 20.5% | 8.99% (active) | 57% | 60.4% | 0.721% (active) | 52.3% | 7.51% (active) | -3.66% (active) | 52.3% | 11.2%
12 | C/C(=C\C(=O)c1ccc(Cl)cc1)c1ccc(Cl)cc1 | 113% | 106% | 97.5% | 89.8% | 106% | 96.4% | 109% | 104% | 98.4% | 104%
13 | COc1nc2ccccc2cc1-c1nc2c(cnn2-c2ccccc2)c(=O)[nH]1 | 61% | 16.7% | 75.6% | 58.3% | 67.1% | 53.6% | 43.8% | 28.9% | 55.5% | 23.9%
14 | c1ccc(-c2nc3sc(-c4ccccc4)cn3n2)cc1 | 84.4% | 88.5% | 124% | 64.5% | 97.7% | 92.3% | 101% | 98.7% | 86% | 86.7%
15 | C=C(C)C1CCC2(C)OC2C1 (stereo not given) | 122% | 135% | 95.7% | 102% | 204% | 115% | 96.7% | 103% | 132% | 108%
16 | Cc1ccc(-c2nn(C)c(=O)c3noc(-c4ccc(C)cc4)c23)cc1 | 35.3% | 17% | 73.9% | 58.3% | 13.6% | 55.1% | 41.2% | -4.12% (active) | 62.8% | 21.6%
17 | COc1ccc(-c2[nH]ncc2-c2cc3c(c(OC)c2)OCC(=O)N3)cc1 | 14.8% | 12.6% | 57.3% | 7.86% (active) | -35.1% (active) | 54% | 9.29% (active) | -23.9% (active) | 59.8% | 11.6%
18 | O=C(Nc1ccc(-c2nc(-c3cccc(OCCN4CCOCC4)c3)c(-c3ccnc(Br)c3)[nH]2)cc1)c1ccccc1 | 55.6% | 0.946% (active) | -21% (active) | 29.2% | -49.9% (active) | 38.9% | -70.9% (active) | -39.8% (active) | -0.153% (active) | 6.5% (active)
19 | COC(=O)Nc1ccc(-c2nc(-c3cccc(OC)c3)c(-c3ccnc(Br)c3)[nH]2)cc1 | 81.4% | 13.8% | 66.7% | 65.3% | -12.2% (active) | 76% | 9.58% (active) | 51.6% | 71.7% | 42.5%
20 | CC(C)C(=O)Nc1ccc(-c2nc(-c3cccc(OCCN4CCOCC4)c3)c(-c3ccnc(Br)c3)[nH]2)cc1 | 71.5% | 2.82% (active) | 33.6% | 57.6% | -35.3% (active) | 60.3% | -57.7% (active) | 24.3% | 56.6% | 59.7%
21 | CCC12CCC[N+]3([O-])CCC4(C(=Nc5ccccc54)C(O)(C(=O)OC)C1)C23 (stereo not given) | 103% | 109% | 104% | 103% | 113% | 96.2% | 102% | 103% | 115% | 96.7%
22 | Nc1nc(Cl)cc(=O)n1Cc1ccccc1 | 98.9% | 106% | 93.2% | 92% | 101% | 103% | 95.5% | 96.2% | 93.1% | 93.3%
23 | Cn1cc(C(=O)c2nc(-c3cn(C)c4ccc(F)cc34)no2)c2cc(F)ccc21 | 110% | 96.2% | 96.4% | 96.7% | 116% | 99.6% | 100% | 107% | 94.9% | 100%
24 | Cc1c(C(=O)NCCN2CCOCC2)cn2ncnc(Oc3ccc(NC(=O)Nc4ccc(Cl)c(C(F)(F)F)c4)cc3)c12 | 42.3% | 4.96% (active) | -4.42% (active) | 7.21% (active) | -26.8% (active) | 29% | -29.3% (active) | -2.93% (active) | 24.3% | 3.71% (active)
25 | CCCCCCn1c(-c2ccc(C(=O)O/N=C(\N)c3ccc(OC)cc3)cc2)nc(-c2ccccc2)c1-c1ccccc1 | -73.6% (active) | -35.3% (active) | -18.2% (active) | -24% (active) | -59.6% (active) | 3.04% (active) | 1.78% (active) | -84.1% (active) | 48.3% | 40.9%
26 | CCc1nnc(NC(=O)c2nnn(-c3ccccc3)c2-c2ccco2)s1 | 101% | 71.8% | 98.9% | 92.9% | 100% | 107% | 87.2% | 99.7% | 102% | 98.4%
27 | COc1cc(C(=O)/C=C/c2sc(Cl)nc2Cl)cc(OC)c1OC | 43.5% | 3.23% (active) | -35.1% (active) | 31.7% | -28.9% (active) | 61.5% | 92.8% | -11.9% (active) | 70.8% | 42.3%
